Source: PubChem
In the library only some 3.4% were active in any assay of this set; here they are far more common.
TEAD-YAP inh: TEAD-YAP interaction inhibition; AID 1259422; hit rate 1.4% among 640,000; HEK-TIYL cells, TEAD-Gal4/YAP UAS-luciferase luminescence; inhibition, % at 9.12 µM; in the data active = inhibition above about 32%;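 note: 0% = median of test compound wells and 100% = reference inhibitor wells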
FBW7 act: activators of human E3 ligase FBW7. Q969H0. AlphaScreen FBW7–phospho-cyclin E peptide binding, activator screen. normalized activity (activation), % at 26.1 µM. hit rate 0.13% among 650,000. AID 1259310; in the data active = normalized activity above about 1.9%;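 note: purified mutant Fbw7 with reduced substrate affinity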
MITF inh: blocks human microphthalmia-associated transcription factor; O75030; AlphaScreen MITF homodimerization, bead proximity signal; inhibition, % at 2.6 µM; hit rate 0.91% among 650,000; AID 1259374; in the data active = inhibition above about 50%;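 note: 0% = vehicle wells with protein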
GPR151 ag: human GPR151 activation | Q8TDV0 | PathHunter beta-arrestin GPR151 cells, luminescence | activation, % at 11.2 µM | hit rate 1% among 650,000 | AID 1508602; in the data active = activation above about 4.9%;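 note: 0% = median of compound wells and 100% = cells with positive control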
Target sequence (Q8TDV0 whole entry, looked up): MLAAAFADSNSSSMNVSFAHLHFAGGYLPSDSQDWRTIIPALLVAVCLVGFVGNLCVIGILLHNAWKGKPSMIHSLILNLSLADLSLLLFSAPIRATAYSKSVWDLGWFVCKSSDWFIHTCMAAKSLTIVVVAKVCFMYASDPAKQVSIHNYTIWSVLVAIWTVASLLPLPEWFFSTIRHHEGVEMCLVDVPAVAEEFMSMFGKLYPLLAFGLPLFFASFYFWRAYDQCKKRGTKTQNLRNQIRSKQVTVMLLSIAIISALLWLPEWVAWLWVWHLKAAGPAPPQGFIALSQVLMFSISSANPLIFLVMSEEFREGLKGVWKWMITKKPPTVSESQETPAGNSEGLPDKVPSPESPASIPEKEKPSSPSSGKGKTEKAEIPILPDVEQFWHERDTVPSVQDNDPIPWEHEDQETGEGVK
MITF inh conf: confirmation of human MITF inhibitors. AID 1259372. hit rate 16% among 4,700. shares compounds with MITF inh. inhibition, % at 2.6 µM. AlphaScreen MITF homodimerization, biotin/His-MITF beads;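 active = inhibition above a cutoff derived from the DMSO control wells, cut at about 28% in these data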;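 note: 0% = MITF dimer wells with DMSO only; inhibitors lower the bead chemiluminescence by keeping MITF from dimerizing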
AlphaScreen intf2: counter-screen: compounds optically interfering with AlphaScreen | LysRS AlphaScreen counterscreen, signal interference, triplicate | hit rate 7.6% among 4,700 | inhibition, % at 2.6 µM | shares compounds with MITF inh | AID 1259376;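 active = inhibition above a cutoff derived from the DMSO control wells, cut at about 30% in these data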
* hit, by the source's call; x = not tested or not shown.

SMILES	TEAD-YAP inh	FBW7 act	MITF inh	GPR151 ag	MITF inh conf	AlphaScreen intf2
COc1cc(/C=N\NC(=O)CN2CCN(C)CC2)cc2c1OCO2	-6.0	-0.1	50.7*	-0.3	25.8	0.4
O=C(O)c1ccccc1SC1CC(=O)N(CCc2ccccc2)C1=O (stereo not drawn)	-1.1	-0.1	-7.5	0.7	x	x
CCN(CC)C(=O)CN1CCCC(c2ncncc2S(C)(=O)=O)C1 (stereo not drawn)	-3.4	-0.1	63.5*	-0.1	9.0	10.8
O=C(CSc1nc(NC2CCCCC2)c2ccccc2n1)NC1CCCCC1	8.0	-0.1	58.3*	2.6	3.3	6.0
COc1ccc(CCNC(=O)CSc2nc3ccsc3c(=O)n2Cc2ccc(C(=O)O)cc2)cc1OC	22.2	0.1	3.5	1.9	x	x
CCOC(=O)Cn1cc(C=O)c2ccccc21	-1.9	0.8	-0.9	0.1	x	x
Fc1cccc(CN2CCN(CC3CC4C=CC3C4)CC2)c1 (stereo not drawn)	5.3	0.3	70.5*	-0.3	-2.8	-2.1
CCc1ccc(CN2CCN(Cc3cc(OC)c(OC)c(OC)c3)CC2)cc1	2.4	-0.2	58.5*	-0.2	-2.9	0.5
COc1cc(CN2CCN(Cc3ccc(Cl)cc3)CC2)cc(OC)c1	1.0	-0.1	84.3*	-1.8	0.3	-1.3
Cn1c(=O)[nH]c(=O)c2c1nc(Cl)n2CC(N)=O	-1.2	0.0	82.3*	0.2	2.2	9.6
O=C(NCCCn1ccnc1)c1ccc(OC2CCN(CCc3ccccc3)CC2)cc1	0.9	0.1	68.5*	3.8	-1.4	-5.5
O=C(N/N=C/c1cc(O)ccc1Br)c1ccncc1	76.9*	0.6	114.4*	-0.5	119.7*	100.3*
CCOCCCNC(=O)c1cc(C)nc2c1c(C)nn2-c1ccccc1	-6.8	0.2	-1.5	2.9	x	x
CCOC(=O)c1cc(-c2ccccc2)sc1NC(=O)CCN1CCN(C)CC1	-8.1	-0.2	57.6*	1.6	0.8	17.6
Cc1ccc(OCCCN2CCCCC2)c([N+](=O)[O-])c1	-27.5	0.1	86.6*	-1.5	-5.3	10.1
O=S(=O)(c1ccc2ccccc2c1)N1CCN(C2CCN(Cc3ccccc3)CC2)CC1	9.1	-0.3	52.4*	0.7	4.5	16.2
CCCOC(=O)c1c(N)sc2c1CCC(C)C2 (stereo not drawn)	-8.6	0.0	0.6	0.7	x	x
Cc1ccc(C2=C/C(=C(/CCC(=O)NCc3ccccc3)c3ccc(C)cc3)C(=O)N2)cc1	-1.1	-0.1	0.5	2.7	x	x
O=[N+]([O-])c1cccc(CN2CCC(N3CCCCCC3)CC2)c1	1.3	0.7	67.4*	3.1	2.5	6.3
CC(C)c1ccc(NC(=O)C2C3C=CC4(O3)C2C(=O)N(CCCN2CCN(C)CC2)C4C(=O)NC2CCCCC2)cc1 (stereo not drawn)	-13.7	0.0	-12.7	-0.3	x	x
COCc1nnc(NC(=O)c2c(Cl)cccc2Cl)s1	10.0	1.6	14.8	-0.6	x	x
Cc1ccc(-c2cc(F)c3c(c2)CC(CNC(=O)c2ccc[n+]([O-])c2)O3)cc1F (stereo not drawn)	-0.3	-0.1	-8.6	0.8	x	x
O=C(CCN1CCc2ccccc2C1)c1ccc2c(c1)OCCO2	10.3	-0.1	0.3	0.3	x	x
Cc1ccc2c(c1)NC(=O)C(Cl)(C(F)(F)F)O2 (stereo not drawn)	-7.0	0.0	-12.1	3.3	x	x
Cc1ccc(CCNC(=O)NCc2noc3ccccc23)cc1	-12.4	-0.1	0.3	-1.3	x	x
SMILES	TEAD-YAP inh	FBW7 act	MITF inh	GPR151 ag	MITF inh conf	AlphaScreen intf2
Clc1ccc(OCCCCn2ccnc2)cc1Cl	-1.3	-0.2	54.8*	-1.5	12.6	16.9
COc1cccc(NC(=O)CCC2CCN(C(=O)c3ccc4[nH]ccc4c3)CC2)c1	10.5	0.1	4.3	-1.2	x	x
O=C(c1cc(Cl)cc(Cl)c1)N1CCCCC1	-4.0	1.0	62.2*	1.0	-14.5	-6.2
COc1ccccc1CNC(=O)CCSCc1cccc(F)c1	-29.1	0.5	12.6	0.0	x	x
Nc1cccc(-c2cnn3c(N4CCN(c5ccccn5)CC4)ccnc23)c1	-4.0	0.0	-3.0	-0.1	x	x
O=C1CC(c2ccccc2)=NO1	-6.3	-0.1	56.0*	-0.9	13.0	12.3
COc1cc(OC)c(OC)cc1CN1CCN(Cc2cccc(Br)c2)CC1	13.4	-0.2	73.2*	0.5	11.4	21.5
Cc1ccc(Oc2ccc(S(=O)(=O)N3CCOCC3)cc2S(=O)(=O)N2CCOCC2)c(-n2nc3ccccc3n2)c1	1.8	-0.1	0.5	-0.2	x	x
Cc1n[nH]c(C)c1NC(=O)CN1CCCCCC1	-0.2	-0.3	61.6*	0.6	11.2	14.7
